Results from PubChem BioAssay (NCI).
The panel holds about 79,000 compounds, 15% with a hit somewhere; the sample as a whole holds those more often. Activity calls are given as the source filed them. No stated cut-off is given here; in the data, active means growth inhibition above about 70%; inactive means the rest.

Tests used:
[1] = NCI Yeast Anticancer Drug Screen. Data for the rad50 strain (AID 155);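 further: 0% = growth of vehicle-only cultures of the same strain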; settings: S. cerevisiae rad50 strain growth inhibition; at 50.0 µM; stronger effect = higher value
Outline: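 Inhibition values express reduced yeast growth in compound-treated cultures relative to vehicle-treated controls.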

[2] = NCI Yeast Anticancer Drug Screen. Data for the mec2-1 strain (AID 157); settings: S. cerevisiae mec2-1 strain, at 50.0 µM, stronger effect = higher value
Outline: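 Using mec2-1 yeast: add compound, measure growth, express inhibition versus vehicle-treated cultures.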

[3] = NCI Yeast Anticancer Drug Screen. Data for the sgs1 mgt1 strain (AID 161);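 further: 0% = growth of cultures given vehicle only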; settings: S. cerevisiae sgs1 mgt1 strain, at 50.0 µM, stronger effect = higher value
Outline: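 Percent growth inhibition was derived by comparing compound-exposed mutant yeast with vehicle-exposed cultures. The strain carries alterations in DNA damage repair.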

[4] = NCI Yeast Anticancer Drug Screen. Data for the cln2 rad14 strain (AID 165);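 further: 0% = growth equal to vehicle treated cultures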; settings: S. cerevisiae cln2 rad14 strain, at 50.0 µM, stronger effect = higher value
Outline: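 Yeast strain cln2 rad14, bearing defects in cell cycle control and DNA repair, serves as the test system; values reflect growth inhibition compared with vehicle.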

[5] = NCI Yeast Anticancer Drug Screen. Data for the bub3 strain (AID 167); settings: S. cerevisiae bub3 mutant strain, at 50.0 µM, stronger effect = higher value
Outline: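 Steps: expose the mutant yeast strain to compound; grow alongside vehicle-treated cultures; measure growth; express inhibition against the vehicle cultures.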

[6] = NCI Yeast Anticancer Drug Screen. Data for the mlh1 rad18 strain (AID 175); settings: S. cerevisiae mlh1 rad18 strain growth inhibition; at 50.0 µM; stronger effect = higher value
Outline: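 Steps: expose repair-defective yeast to compound; measure growth; express inhibition against vehicle-treated controls.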

Measured: growth inhibition

Cc1ccc2nc(N=C(N)N)[nH]c2c1
inactive: [1] -16.5% | [2] -33.1% | [3] 2.75% | [4] 1.1% | [5] -14.3% | [6] -12.6%

O=c1c2ccccc2nc(-c2ccccc2)n1NC(=S)Nc1cccc(Cl)c1
inactive: [1] 7.45% | [2] -27.1% | [3] 3.65% | [4] -71.7% | [5] 28.7% | [6] 0.55%

CCCCc1ccc(Nc2nc(SC)c3[nH]cnc3n2)cc1
inactive: [1] 0.85% | [2] -17.6% | [3] 28.9% | [4] 16.1% | [5] 29.7% | [6] -37.7%

S=C1N(/N=C/c2c3ccccc3cc3ccccc23)C(=Nc2ccccc2)C(=Nc2ccccc2)N1c1ccccc1
inactive: [1] 16.9% | [2] -4.55% | [3] -6.35% | [4] 24.9% | [5] 16.6% | [6] -7.55%

Cc1[nH]c2ccccc2c1C(c1ccccc1O)c1c(C)[nH]c2ccccc12
inactive: [1] 20.6% | [2] 23.4% | [3] 14.2% | [4] 18.6% | [5] 13.2% | [6] 33.4%

CC1CCC2CC(=O)C(Br)CC2(C)C1C (stereo unspecified)
inactive: [1] 23.6% | [2] -8.95% | [3] 9.75% | [4] -5.35% | [5] -3.95% | [6] 7.45%

Cc1cccc2nc(-c3ccccc3)ccc12
inactive: [1] -3.5% | [2] -11.6% | [3] 1.55% | [4] 5.6% | [5] 4.95% | [6] 4%

COC1N(C2C=CC(CO)O2)C(=O)NC(=O)C1(C)Br (stereo unspecified)
inactive: [1] -4.8% | [2] -18.1% | [3] 2.8% | [4] 2.75% | [5] -17.8% | [6] 15.8%

COC(=O)N/N=C(\c1ccc(OC)cc1)C(c1ccc(OC)cc1)C1(O)C(=O)Nc2c(C)cc(Cl)cc21 (stereo unspecified)
inactive: [1] 20.1% | [2] 14.8% | [3] -4.35% | [4] -30.6% | [5] 18.6% | [6] 18.6%

O=C1c2ccccc2C(=O)c2c(Cl)ccc(O)c21
inactive: [1] 3.15% | [2] 11.2% | [3] 3.8% | [4] 0.1% | [5] 30.4% | [6] 19.9%

CCOC(=O)CC(C)C(Br)(C(=O)OCC)C(=O)OCC (stereo unspecified)
inactive: [1] 47.5% | [4] 20.5%
active: [2] 93.5% | [3] 89.4% | [5] 93.4% | [6] 95.4%

CC(=O)Nc1ccc(/C=C2\SC(=S)N(C=C(C#N)C#N)C2=O)cc1
inactive: [1] 3.95% | [2] 12.2% | [3] -10.4% | [4] 38.5% | [5] 15.2% | [6] -2.35%

Cc1cc2c(=O)cc(-c3ccccc3)oc2c(C(N)=O)c1C
inactive: [1] 15.3% | [2] 19.9% | [3] 27.5% | [4] -2.95% | [5] 14.8% | [6] 1.55%

NC(=S)N/N=C(\Cc1nc2ccc(Cl)cc2[nH]c1=O)C(=O)Nc1ccc(Cl)cc1
inactive: [1] -17.9% | [2] 2.35% | [3] -23.9% | [4] -10.2% | [5] -15.4% | [6] -9.05%

CCCCCCCCCCCCCCCCCCCOc1ccc(OCCCCCCCCCCCC)cc1
inactive: [1] 35% | [2] -7.15% | [3] 25.9% | [4] -40.1% | [5] -1.35% | [6] -15.9%

CC(=O)N(CN1C(=O)CCC1C(=O)O)c1cccc(O)c1 (stereo unspecified)
inactive: [1] 8.45% | [2] 9% | [3] -10.2% | [4] -5.7% | [5] -12.7% | [6] -66.7%

O=C(CN1C(=O)CC(c2ccccc2)(c2ccccc2)C1=O)N1CCN(CCO)CC1
inactive: [1] -0.35% | [2] -4.6% | [3] -22.1% | [4] -5.25% | [5] -16.2% | [6] 2.3%

CN(C)CCCNC(=O)Nc1ccc(Cl)cc1
inactive: [1] 8.15% | [2] 8.15% | [3] 0.15% | [4] 11.8% | [5] -0.35% | [6] 12.8%

O=S(=O)(Nc1cccc(Cl)c1)c1ccc(F)cc1
inactive: [1] -8.45% | [2] -11.2% | [3] -13.2% | [4] -5.4% | [5] -11.3% | [6] 2.5%

CCN(CC)CC(O)c1ccc2ccccc2c1 (stereo unspecified)
inactive: [1] 47.6% | [2] 13.2% | [3] 25.8% | [4] -21.2% | [5] 22.4% | [6] 40.9%

Cc1cc2c(c(N)c1C)C(=O)c1ccccc1C2=O
inactive: [1] 18.4% | [2] 11.4% | [3] 31.7% | [4] 10.9% | [5] 26.2% | [6] 6.7%

Cn1c(=O)c2c(n(C)c1=O)[n+]([O-])c([N+]1([O-])CCOCC1)n2C
inactive: [1] -3.85% | [2] -6.3% | [3] -0.6% | [4] -24.9% | [5] -4.15% | [6] 3.2%

CCCCCCC(/C=C/c1ccc(Cl)c(Cl)c1)=N\Nc1ccccc1
inactive: [1] 3.55% | [2] -15.9% | [3] 14.8% | [4] -19.7% | [5] -4.3% | [6] -12.3%

CCCCCCCCCCCCCCCCOc1cccc(/C(=N/NS(C)(=O)=O)N2CCCCC2)c1
inactive: [1] -16.1% | [2] -30.6% | [3] -8.3% | [4] 1.75% | [5] -16.8% | [6] -5.5%

Cc1ccc(S(=O)(=O)N2CN(S(=O)(=O)c3ccc(C)cc3)CN(S(=O)(=O)c3ccc(C)cc3)C2)cc1
inactive: [1] -29.4% | [2] -32.2% | [3] -22.8% | [4] -6.9% | [5] -40.3% | [6] -24.8%

Clc1cc2nn(C3CCCCO3)nc2cc1Cl (stereo unspecified)
inactive: [1] 0.65% | [2] -12.8% | [3] -18.4% | [4] -15.9% | [5] 16.9% | [6] -44.8%

S=C(S)N(Cc1ccccc1)Cc1ccccc1 (tested in a mixture with another compound)
inactive: [1] 2.85% | [2] 0.7% | [3] 3.7% | [4] -18.8% | [5] 12.8% | [6] -2.05%

CCC(=O)c1cc(-c2ccccc2)nc2ccc(OC)cc12
inactive: [1] 2.6% | [2] 1.2% | [3] 11.5% | [4] -23.4% | [5] -12.2% | [6] -24.4%

O=c1c(O)c(-c2cccnc2)oc2ccc(Cl)cc12
inactive: [1] -2.1% | [2] 17.8% | [3] 12.8% | [4] 21.6% | [5] 16.7% | [6] 0.4%

N#Cc1nc(CCC(C(=O)O)N2C(=O)c3ccccc3C2=O)oc1N (stereo unspecified)
inactive: [1] 3.55% | [2] 15.2% | [3] -12.1% | [4] -0.55% | [5] -9.15% | [6] -46.9%

O=C(/C=C/c1ccccc1)NCCC1(O)C(=O)Nc2ccccc21 (stereo unspecified)
inactive: [1] -8% | [2] -17.2% | [3] 3.05% | [4] 8.35% | [5] -10.5% | [6] -15.5%

COc1ccc(N=Nc2c(C)nc(N)nc2C)cc1
inactive: [1] 2.1% | [2] 18% | [3] 8.05% | [4] -26.8% | [5] -14.3% | [6] 12.6%

COC(=O)c1nnn(-c2ccccc2C(C)C)c1C(=O)c1ccccc1
inactive: [1] 7% | [2] -8.85% | [3] -0.9% | [4] -5.75% | [5] -21.4% | [6] 24.5%

CCCCCCCCCCOc1ccc(C2=C(c3ccccc3)C(=O)C(c3ccccc3)=C2c2ccccc2)cc1
inactive: [1] 25.3% | [2] 10.4% | [3] 17.4% | [4] 14.9% | [5] -5.3% | [6] 3.6%

CCCCC(SC(CC)(CC)C(N)=O)C(N)=O (stereo unspecified)
inactive: [1] 8% | [2] -6.5% | [3] 6.55% | [4] -28.9% | [5] 8.7% | [6] -5.6%

COc1ccc(Sc2cccc(Cl)c2)c(C(=O)O)c1
inactive: [1] -21.8% | [2] -18.4% | [3] -27.2% | [4] 3.8% | [5] -0.55% | [6] 6.5%
